Source: PubChem BioAssay (EPA / NIEHS)
Inconclusive results are not listed. Activity calls are given as the source filed them. Rule for the calls, unless noted: active = hit-call score of the fitted dose curve at least 0.9, where 1 is the maximum; inactive = score below 0.9.

Assays:
[1] = read-out: E-selectin (Homo sapiens) (UniProt P16581); assay: BSK_SAg_Eselectin: BioMAP Diversity Plus: SAg Assay for Eselectin Biomarker Activity (AID 2283091); settings: primary human HUVEC with PBMC; actives raise or lower the signal
In short: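 Endpoint values derive from bidirectional fitting relative to DMSO, using ELISA-measured E-selectin in a human vascular co-culture (umbilical vein endothelium plus PBMC) sampled 24 h after dosing.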

[2] = BSK_SAg_PBMCCytotoxicity: PBMC Cytotoxicity Assessment in the BioMAP Diversity Plus: SAg Assay (AID 2283093); settings: primary human HUVEC with PBMC;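 note: PBMC viability measured as Alamar Blue reduction fluorescence at 546/580 nm; fitted both ways against DMSO so a hit may be loss or gain of signal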;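 for AC50: PBMC superantigen activated with SEB plus TSST-1 one hour after compound addition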
In short: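 Compound added to 75,000 PBMC/well for 1 h; SEB and TSST-1 then added at 20 ng/mL final each; 90 h incubation; Alamar Blue 6 h; read 546/580 nm ex/em. Activity fitted bidirectionally relative to DMSO baseline.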

[3] = read-out: Interleukin-8 (IL8), CXCL8 (gene 3576); assay: BSK_SAg_IL8: BioMAP Diversity Plus: SAg Assay for Interleukin-8 (IL8) Biomarker Activity (AID 2283094); settings: primary human HUVEC with PBMC; actives raise or lower the signal
In short: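 Human umbilical vein endothelial cells co-cultured with PBMC, stimulated with superantigen; IL-8 measured by ELISA 24 h after chemical dosing. Bidirectional fitting versus DMSO; SRB staining in parallel cultures tracks cytotoxicity.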

[4] = BSK_SAg_Proliferation: Cell Proliferation Assessment in the BioMAP Diversity Plus: SAg Assay (AID 2283095); settings: primary human HUVEC with PBMC
In short: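 Human umbilical vein endothelial cells co-cultured with PBMC; sulforhodamine B total-protein staining (0.1% SRB after 10% TCA fixation, absorbance 560 nm) at 96 h in sub-confluent culture. Fitted bidirectionally against DMSO.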

[5] = BSK_SAg_SRB: Viability Assessment in the BioMAP Diversity Plus: SAg Assay (AID 2283096); settings: primary human HUVEC with PBMC;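 note: cells read one day after compound addition; hits may be either gain or loss of signal compared with DMSO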
In short: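 Total protein by sulforhodamine B staining, 24 h after dosing, in HUVEC–PBMC co-culture; DMSO-referenced bidirectional fitting.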

[6] = target: human Beta-secretase (BACE), BACE1 (gene 23621) (UniProt P56817); assay: NVS_ENZ_hBACE: NovaScreen (NVS) Enzymatic Assay for human Beta-secretase (BACE) (AID 2283140; active = hit-call score of the fitted dose curve at least 0.9, where 1 is the maximum;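 note: hits are inhibitors that reduce fluorescent substrate signal versus DMSO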)
In short: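 Cell-free assay of recombinant Sf9-expressed human BACE with fluorescent substrate, read by fluorescence intensity after 1 h. Primary screen in duplicate at 25 uM; actives then run in concentration series; loss of signal relative to DMSO.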

[7] = target: Cytochrome P450 3A4 (Homo sapiens) (UniProt P08684); assay: NVS_ADME_hCYP3A4: NovaScreen (NVS) CYP450-related Enzyme Activity (ADME) Assay for human CYP3A4 (AID 2283110; active = hit-call score of the fitted dose curve at least 0.9, where 1 is the maximum)
In short: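 Compounds were first screened in duplicate at 10 uM against recombinant CYP3A4 produced in insect cells, then actives were run in concentration series. Enzyme activity was measured by fluorescence after 0.33 hour, with acetonitrile as baseline.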

[8] = target: human CYP2B6, CYP2B6 (gene 1555) (UniProt P20813); assay: NVS_ADME_hCYP2B6: NovaScreen (NVS) CYP450-related Enzyme Activity (ADME) Assay for human CYP2B6 (AID 2283101; active = hit-call score of the fitted dose curve at least 0.9, where 1 is the maximum)
In short: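 Cell-free recombinant enzyme assay with a fluorogenic substrate; fluorescence intensity read 1 hour after dosing. Loss of signal relative to acetonitrile negative control indicates inhibition. Primary screen run in duplicate at 10 uM, actives then tested in concentration series.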

[9] = target: human CYP2C9, CYP2C9 (gene 1559) (UniProt P11712); assay: NVS_ADME_hCYP2C9: NovaScreen (NVS) CYP450-related Enzyme Activity (ADME) Assay for human CYP2C9 (AID 2283108; active = hit-call score of the fitted dose curve at least 0.9, where 1 is the maximum)
In short: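 Fluorescence readout of CYP2C9 activity (SF9-expressed human enzyme) at 0.75 h. The primary screen used 10 uM in duplicate, with concentration-response follow-up for actives; acetonitrile was the negative control.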

[10] = target: human CYP19A1, CYP19A1 (gene 1588) (UniProt P11511); assay: NVS_ADME_hCYP19A1: NovaScreen (NVS) CYP450-related Enzyme Activity (ADME) Assay for human CYP19A1 (AID 2283098; active = hit-call score of the fitted dose curve at least 0.9, where 1 is the maximum)
In short: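 Biochem, cell-free; recombinant enzyme + specific substrate; fluorescence intensity at 0.5 h post-dose; 10 uM duplicate primary, conc. series for actives; acetonitrile = negative control/baseline; positive and negative controls on every plate.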

[11] = target: human CYP2A6, CYP2A6 (gene 1548) (UniProt P11509); assay: NVS_ADME_hCYP2A6: NovaScreen (NVS) CYP450-related Enzyme Activity (ADME) Assay for human CYP2A6 (AID 2283099; active = hit-call score of the fitted dose curve at least 0.9, where 1 is the maximum)
In short: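 Loss of fluorescence signal relative to acetonitrile vehicle reported CYP2A6 inhibition in a cell-free system using insect-cell-derived enzyme. Readings were taken at 0.5 h; top concentration in follow-up dose series was 20 uM.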

Caspase-3 (Homo sapiens) = Caspase-3 (Homo sapiens) (UniProt P42574); assay: NVS_ENZ_hCASP3: NovaScreen (NVS) Enzymatic Assay for human Caspase 3 (CASP3) (AID 2283139; active = hit-call score of the fitted dose curve at least 0.9, where 1 is the maximum)
In short: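 Recombinant human caspase-3 from E. coli with a fluorogenic substrate, read by fluorescence 1 h after dosing. Primary screen in duplicate at 25 uM. Actives (for example ≥30% inhibition) rerun as concentration-response up to 50 uM.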

[12] = target: human CYP2D6, CYP2D6 (gene 1565) (UniProt P10635); assay: NVS_ADME_hCYP2D6: NovaScreen (NVS) CYP450-related Enzyme Activity (ADME) Assay for human CYP2D6 (AID 2283107; active = hit-call score of the fitted dose curve at least 0.9, where 1 is the maximum)
In short: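 Biochemical fluorescence assay, insect-cell-derived enzyme. Read at 1 h; inhibition taken from loss of signal against acetonitrile. Screened at 10 uM in duplicate, with concentration series for actives.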

[13] = target: human AKT serine/threonine Kinase 1 (AKT1), AKT1 (gene 207) (UniProt P31749); assay: NVS_ENZ_hAKT1: NovaScreen (NVS) Enzymatic Assay for human AKT serine/threonine Kinase 1 (AKT1) (AID 2283138; active = hit-call score of the fitted dose curve at least 0.9, where 1 is the maximum)
In short: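 Recombinant human AKT1 with a specific substrate, product separated by electrophoretic mobility shift, read after 1 h. Compounds at 25 uM in duplicate, then concentration-response up to 50 uM for hits; inhibition relative to DMSO.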

[14] = target: human Acid Phosphatase 1 (ACP1), ACP1 (gene 52) (UniProt P24666); assay: NVS_ENZ_hACP1: NovaScreen (NVS) Enzymatic Assay for human Acid Phosphatase 1 (ACP1) (AID 2283136; active = hit-call score of the fitted dose curve at least 0.9, where 1 is the maximum)
In short: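 Recombinant enzyme expressed in Sf9 cells, tested cell-free; activity read by fluorescence with electrophoretic mobility shift separation of substrate and product, 1.5 h after dosing. Primary screen in duplicate at 25 uM, actives then run in concentration series; loss of signal versus DMSO.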

[15] = target: Cytochrome P450 2C19 (Homo sapiens) (UniProt P33261); assay: NVS_ADME_hCYP2C19: NovaScreen (NVS) CYP450-related Enzyme Activity (ADME) Assay for human CYP2C19 (AID 2283113; active = hit-call score of the fitted dose curve at least 0.9, where 1 is the maximum;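 for AC50: potency for inhibition seen as loss of fluorescent signal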)
In short: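 Biochemical CYP2C19 inhibition screen: insect-cell recombinant protein plus fluorescent substrate, 1 h, fluorescence intensity. Acetonitrile defined baseline activity. Single 10 uM concentration in duplicate, with concentration-response follow-up for actives.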

[16] = target: human CYP1A2, CYP1A2 (gene 1544) (UniProt P05177); assay: NVS_ADME_hCYP1A2: NovaScreen (NVS) CYP450-related Enzyme Activity (ADME) Assay for human CYP1A2 (AID 2283102; active = hit-call score of the fitted dose curve at least 0.9, where 1 is the maximum;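 note: potency for inhibition since loss of fluorescence marks reduced CYP1A2 activity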)
In short: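 Inhibition scored as decrease in fluorescent product versus acetonitrile negative control. Enzyme: insect-cell recombinant human CYP1A2, substrate-specific, cell-free. Reading at 0.5 h; 10 uM duplicate initial screen with positive and negative controls on every plate.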

Measured: AC50

Sequence of E-selectin (Homo sapiens) (P16581 whole entry, looked up): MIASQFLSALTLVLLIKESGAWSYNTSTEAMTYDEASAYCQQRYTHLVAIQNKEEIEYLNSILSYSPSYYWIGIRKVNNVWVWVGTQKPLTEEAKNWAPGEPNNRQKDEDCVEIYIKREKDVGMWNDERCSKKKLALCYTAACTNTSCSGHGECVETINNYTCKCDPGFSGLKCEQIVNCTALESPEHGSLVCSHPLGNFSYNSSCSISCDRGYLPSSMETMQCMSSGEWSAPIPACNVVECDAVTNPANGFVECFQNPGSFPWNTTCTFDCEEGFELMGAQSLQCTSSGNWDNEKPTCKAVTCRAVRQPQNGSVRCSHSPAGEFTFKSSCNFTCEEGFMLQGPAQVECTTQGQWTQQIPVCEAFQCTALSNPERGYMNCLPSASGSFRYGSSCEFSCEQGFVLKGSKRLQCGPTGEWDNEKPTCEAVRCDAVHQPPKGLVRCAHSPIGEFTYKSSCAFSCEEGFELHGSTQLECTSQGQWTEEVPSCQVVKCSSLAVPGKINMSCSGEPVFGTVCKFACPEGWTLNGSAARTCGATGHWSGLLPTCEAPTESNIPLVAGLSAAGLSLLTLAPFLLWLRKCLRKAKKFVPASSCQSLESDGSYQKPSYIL
Sequence of human CYP2C9, CYP2C9 (gene 1559) (P11712 whole entry, looked up): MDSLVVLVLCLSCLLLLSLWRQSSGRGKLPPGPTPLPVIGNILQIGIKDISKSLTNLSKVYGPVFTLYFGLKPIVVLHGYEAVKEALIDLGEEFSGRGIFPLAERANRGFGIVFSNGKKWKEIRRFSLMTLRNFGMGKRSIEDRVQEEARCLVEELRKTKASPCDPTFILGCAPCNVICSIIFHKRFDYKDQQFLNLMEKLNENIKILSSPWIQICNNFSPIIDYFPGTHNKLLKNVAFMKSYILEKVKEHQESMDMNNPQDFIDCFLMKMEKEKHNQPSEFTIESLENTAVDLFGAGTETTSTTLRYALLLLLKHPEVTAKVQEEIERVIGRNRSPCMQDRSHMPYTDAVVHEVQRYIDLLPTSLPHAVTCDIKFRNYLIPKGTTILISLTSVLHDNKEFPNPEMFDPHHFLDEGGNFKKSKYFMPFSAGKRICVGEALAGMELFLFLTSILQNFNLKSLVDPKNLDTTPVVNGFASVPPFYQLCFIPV
Sequence of human Beta-secretase (BACE), BACE1 (gene 23621) (P56817 whole entry, looked up): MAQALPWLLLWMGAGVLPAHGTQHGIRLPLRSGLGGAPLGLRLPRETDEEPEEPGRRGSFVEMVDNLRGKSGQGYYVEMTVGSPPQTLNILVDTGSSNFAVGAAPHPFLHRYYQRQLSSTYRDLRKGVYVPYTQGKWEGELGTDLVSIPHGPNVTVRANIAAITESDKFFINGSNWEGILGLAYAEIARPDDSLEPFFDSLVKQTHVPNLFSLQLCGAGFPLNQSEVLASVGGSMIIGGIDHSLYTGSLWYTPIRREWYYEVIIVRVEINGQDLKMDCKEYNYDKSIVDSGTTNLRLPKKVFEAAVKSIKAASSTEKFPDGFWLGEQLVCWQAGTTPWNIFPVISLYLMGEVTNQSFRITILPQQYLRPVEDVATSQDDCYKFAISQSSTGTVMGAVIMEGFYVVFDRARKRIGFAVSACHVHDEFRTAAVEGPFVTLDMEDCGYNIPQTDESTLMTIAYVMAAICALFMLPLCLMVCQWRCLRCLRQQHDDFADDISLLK
Sequence of Cytochrome P450 3A4 (Homo sapiens) (P08684 whole entry, looked up): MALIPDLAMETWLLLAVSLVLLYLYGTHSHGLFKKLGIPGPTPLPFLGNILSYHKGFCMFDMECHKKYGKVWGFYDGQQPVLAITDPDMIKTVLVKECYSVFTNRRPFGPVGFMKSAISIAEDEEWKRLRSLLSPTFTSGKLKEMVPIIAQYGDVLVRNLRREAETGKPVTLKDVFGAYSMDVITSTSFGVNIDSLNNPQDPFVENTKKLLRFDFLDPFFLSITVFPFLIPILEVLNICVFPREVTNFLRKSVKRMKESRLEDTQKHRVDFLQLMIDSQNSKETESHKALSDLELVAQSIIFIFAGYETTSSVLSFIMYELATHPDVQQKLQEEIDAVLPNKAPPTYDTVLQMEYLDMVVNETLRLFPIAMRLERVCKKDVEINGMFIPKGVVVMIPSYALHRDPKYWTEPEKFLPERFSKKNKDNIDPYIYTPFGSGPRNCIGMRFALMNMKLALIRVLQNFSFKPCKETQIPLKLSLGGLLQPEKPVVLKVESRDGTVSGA
Sequence of human AKT serine/threonine Kinase 1 (AKT1), AKT1 (gene 207) (P31749 whole entry, looked up): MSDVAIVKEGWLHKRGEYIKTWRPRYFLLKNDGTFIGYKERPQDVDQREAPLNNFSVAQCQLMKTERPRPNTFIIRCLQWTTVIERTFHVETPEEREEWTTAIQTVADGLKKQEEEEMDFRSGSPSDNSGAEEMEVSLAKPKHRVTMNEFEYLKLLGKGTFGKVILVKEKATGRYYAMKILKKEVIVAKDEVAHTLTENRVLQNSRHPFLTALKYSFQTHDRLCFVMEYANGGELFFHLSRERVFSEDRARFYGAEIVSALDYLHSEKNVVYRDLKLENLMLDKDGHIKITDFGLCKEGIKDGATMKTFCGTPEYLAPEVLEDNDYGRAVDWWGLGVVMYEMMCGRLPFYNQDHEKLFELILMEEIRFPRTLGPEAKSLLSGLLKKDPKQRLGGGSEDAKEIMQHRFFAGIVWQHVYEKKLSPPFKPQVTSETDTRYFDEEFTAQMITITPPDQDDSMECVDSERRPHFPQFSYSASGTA
Sequence of human CYP19A1, CYP19A1 (gene 1588) (P11511 whole entry, looked up): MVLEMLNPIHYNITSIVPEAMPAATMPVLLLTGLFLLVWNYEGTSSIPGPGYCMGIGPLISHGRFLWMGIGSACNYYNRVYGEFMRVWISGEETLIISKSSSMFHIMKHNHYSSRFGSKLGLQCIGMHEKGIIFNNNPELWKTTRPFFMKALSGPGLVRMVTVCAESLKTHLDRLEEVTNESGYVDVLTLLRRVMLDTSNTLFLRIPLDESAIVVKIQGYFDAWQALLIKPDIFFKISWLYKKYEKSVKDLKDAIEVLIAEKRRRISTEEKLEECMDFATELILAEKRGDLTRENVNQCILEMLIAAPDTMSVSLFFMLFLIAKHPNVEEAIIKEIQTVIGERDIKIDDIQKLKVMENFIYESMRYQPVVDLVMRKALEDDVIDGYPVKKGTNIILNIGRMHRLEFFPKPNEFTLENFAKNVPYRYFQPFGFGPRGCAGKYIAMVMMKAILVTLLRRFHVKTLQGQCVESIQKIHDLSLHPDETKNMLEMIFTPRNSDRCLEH
Sequence of human CYP2B6, CYP2B6 (gene 1555) (P20813 whole entry, looked up): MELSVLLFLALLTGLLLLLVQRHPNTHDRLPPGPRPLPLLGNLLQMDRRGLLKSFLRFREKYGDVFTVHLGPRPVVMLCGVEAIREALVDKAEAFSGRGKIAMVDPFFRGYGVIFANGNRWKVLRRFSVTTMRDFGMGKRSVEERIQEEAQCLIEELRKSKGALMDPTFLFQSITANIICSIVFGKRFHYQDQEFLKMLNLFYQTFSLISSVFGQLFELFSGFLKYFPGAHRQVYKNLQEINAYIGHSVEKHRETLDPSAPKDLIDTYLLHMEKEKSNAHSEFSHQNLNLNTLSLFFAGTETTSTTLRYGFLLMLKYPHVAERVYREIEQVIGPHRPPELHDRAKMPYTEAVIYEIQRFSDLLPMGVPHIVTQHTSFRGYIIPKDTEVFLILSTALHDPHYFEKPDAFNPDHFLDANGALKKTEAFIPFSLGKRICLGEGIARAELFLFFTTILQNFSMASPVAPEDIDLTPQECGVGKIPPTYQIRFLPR
Sequence of human CYP2A6, CYP2A6 (gene 1548) (P11509 whole entry, looked up): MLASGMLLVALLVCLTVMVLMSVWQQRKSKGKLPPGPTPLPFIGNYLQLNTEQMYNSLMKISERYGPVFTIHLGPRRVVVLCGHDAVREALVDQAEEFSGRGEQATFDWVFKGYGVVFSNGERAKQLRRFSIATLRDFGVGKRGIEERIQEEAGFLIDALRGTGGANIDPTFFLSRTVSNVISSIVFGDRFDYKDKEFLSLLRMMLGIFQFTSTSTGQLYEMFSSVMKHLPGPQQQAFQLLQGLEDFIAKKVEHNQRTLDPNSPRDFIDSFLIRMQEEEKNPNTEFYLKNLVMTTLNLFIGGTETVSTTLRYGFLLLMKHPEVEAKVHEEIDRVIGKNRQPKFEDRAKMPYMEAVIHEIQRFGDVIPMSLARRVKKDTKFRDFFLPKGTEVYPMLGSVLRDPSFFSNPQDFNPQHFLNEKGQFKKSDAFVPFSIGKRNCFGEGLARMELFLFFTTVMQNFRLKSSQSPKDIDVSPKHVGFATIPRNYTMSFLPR
Sequence of Caspase-3 (Homo sapiens) (P42574 whole entry, looked up): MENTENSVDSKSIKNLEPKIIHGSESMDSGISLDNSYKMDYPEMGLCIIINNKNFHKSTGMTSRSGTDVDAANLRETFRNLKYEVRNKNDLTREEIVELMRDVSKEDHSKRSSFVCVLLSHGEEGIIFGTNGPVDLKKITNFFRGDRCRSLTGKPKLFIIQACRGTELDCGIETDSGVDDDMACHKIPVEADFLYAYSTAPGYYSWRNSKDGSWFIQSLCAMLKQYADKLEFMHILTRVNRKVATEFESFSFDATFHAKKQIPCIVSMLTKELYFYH
Sequence of human Acid Phosphatase 1 (ACP1), ACP1 (gene 52) (P24666 whole entry, looked up): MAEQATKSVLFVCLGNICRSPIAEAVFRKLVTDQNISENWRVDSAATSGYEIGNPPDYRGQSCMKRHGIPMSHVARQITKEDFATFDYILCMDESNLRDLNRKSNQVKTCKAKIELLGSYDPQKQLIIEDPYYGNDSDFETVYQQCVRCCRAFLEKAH

CCCCN1C(=O)[C@@H]([C@H](O)C2CCCCC2)NC(=O)C12CCN(Cc1ccc(Oc3ccc(C(=O)O)cc3)cc1)CC2
inactive: [1] | [2] | [3] | [4] | [5] | [6]

OCCOCCOCCO
inactive: [1] | [2] | [3] | [4] | [5] | [7]

Cn1cc[nH]c1=S
inactive: [1] | [2] | [3] | [4] | [5]

Cc1cccc(O)c1C
inactive: [1] | [2] | [3] | [4] | [5]

NC(=O)N(O)[C@@H]1COc2cc(OCc3ccccc3)ccc21
inactive: [1] | [2] | [3] | [4] | [5] | [8]

FC(F)(F)C(F)(F)C(F)(F)C(F)(F)C(F)(F)C(F)(F)I
inactive: [1] | [2] | [3] | [4] | [5]

OC(O)(C(F)C(O)(O)C(F)(F)F)C(F)(F)F
active: [4] 30 µM
inactive: [1] | [2] | [3] | [5]

OC(CCl)CCl
inactive: [1] | [2] | [3] | [4] | [5]

CC[C@H](C)C(=O)O[C@H]1C[C@H](O)C=C2C=C[C@H](C)[C@H](CC[C@@H](O)C[C@@H](O)CC(=O)O)[C@H]21
active: [1] 7.03 µM | [3] 11.9 µM
inactive: [2] | [4] | [5] | [9] | [6]

NC(=O)NN=Cc1ccc([N+](=O)[O-])o1
inactive: [1] | [2] | [3] | [5] | [10] | [11]
active: [4] 20 µM | Caspase-3 (Homo sapiens) 20.9 µM

O=C1CN(N=Cc2ccc([N+](=O)[O-])o2)C(=O)N1
active: [1] 9.33 µM | [4] 9.07 µM | [12] 4.5 µM
inactive: [2] | [3] | [5]

O=C(N[C@H](CO)[C@H](O)c1ccc([N+](=O)[O-])cc1)C(Cl)Cl
inactive: [6]

c1ccc2c(c1)-c1cccc3c1c-2cc1ccccc13
inactive: [2] | [3] | [4] | [5]
active: [1] 0.566 µM

CCCCCCCC/C=C\CCCCCCCC(=O)OC[C@@H](O)[C@H]1OC[C@H](O)[C@H]1O
active: [9] 16.5 µM | [6] 6.7 µM
inactive: [1] | [2] | [3] | [4] | [5] | [13]

Cc1ncc([C@@H](CCCCCCc2ccc3c(n2)NCCC3)CC(=O)O)cn1
inactive: [1] | [2] | [3] | [4] | [5] | [14] | [13]

COCc1nnc(-c2ccc[n+]([O-])c2)n1-c1c(Cl)c(Cl)cc2[nH]c(=O)c(=O)[nH]c12
active: [15] 4.13 µM
inactive: [1] | [2] | [3] | [4] | [5]

OCc1ccccc1
inactive: [1] | [2] | [3] | [4] | [5]

NC(=O)N1c2ccccc2C=Cc2ccccc21
inactive: [1] | [2] | [3] | [4] | [5] | [15]

CCc1ccc(O)c(C(C)(C)C)c1
active: [1] 29.6 µM | [2] 34.7 µM | [4] 33 µM | [5] 35.8 µM
inactive: [3]

CCN(CC)C(=S)SSC(=S)N(CC)CC
inactive: [10]
active: [1] 32.6 µM | [2] 20 µM | [3] 32.5 µM | [4] 6.07 µM | [5] 30.8 µM | [8] 0.405 µM | [16] 1.2 µM | [9] 3.12 µM

COS(C)(=O)=O
inactive: [1] | [2] | [3] | [4] | [5]

CCCCCCCC1CCC(=O)O1 (stereo not given)
inactive: [1] | [3] | [4] | [5]

COc1cc(C(C)C)c2c(c1)S(=O)(=O)N(COc1cc(=O)n3cccc(OCCN4CCCCC4)c3n1)C2=O
inactive: [2] | [5]
active: [1] 5 µM | [4] 7.69 µM | [7] 0.9 µM
